FMDV FLuc – shows antiviral activity against foot and mouth disease virus; FMDV antiviral cell assay, firefly luciferase signal; Potency, µM (top dose mostly 57.5 µM), for the others: at the top dose activity change, negative = inhibition, usual class: inhibitors; 120,000 tested, 0.23% active; AID 1745856; also: nearly all actives have a fitted effect of over 60% in size
FMDV Renilla – antivirals against foot and mouth disease virus replicon; FMDV replicon cells, Renilla luciferase signal; Potency, µM (highest dose often 57.5 µM), for the others: top-dose activity change, negative = inhibition, usual class: inhibitors; 120,000 tested, 0.32% active; also: nearly all actives have a fitted effect of over 55% in size
Numbers without * were called inactive; ? = inconclusive; [ ] = another dose, or the depositor's remark. Only some compounds are listed: those with a hit (about 0.45% of all), similar ones and a draw of the others. Calls follow the shape of the full dose curve. % is scaled to controls: 0 for no effect and ±100 for the full control effect; potency is read from the fitted curve at half-maximal effect.

SMILES | FMDV FLuc | FMDV Renilla
Cc1ccccc1NC(=O)c1c(NC(=O)COCC(=O)O)sc2c1CCCCC2 | 135% | -17%
O=C(O)c1cc(NS(=O)(=O)c2cc(F)cc(F)c2)ccc1Cl | 1% | 1%
Cn1c(SCc2nc(-c3ccc(C(F)(F)F)cc3)no2)nc2ccsc2c1=O | 22µM* | 18µM*
CONC(=O)c1cccc(NC(=O)c2cccs2)c1 | 62% | 0%
Fc1ccc(COc2cccc(CNCC3CCNCC3)c2)cc1 | ? | 32µM*
S=C(NCCc1ccccc1)Nc1ccc(Cl)cc1NC(=S)NCCc1ccccc1 | 0% | 213%
N#Cc1ccccc1CON=C1CCC2(CC1)OCCO2 | 193% | 16%
O=C1/C(=C/c2cnc(-c3ccccc3)nc2)CS(=O)(=O)c2ccccc21 | 17% | -11%
CCn1c2c(c(=O)n3ncc(C(=O)N4CCN(c5ccc(C(C)=O)cc5)CC4)c13)CN(Cc1ccc(OC)cc1)CC2 | ? | 22µM*
CC(C)(C)c1ccc(/C=C/C(=O)NCCC2=CCCCC2)cc1 | 18% | 6%
O=C(O)CNCc1cccc(F)c1 | 21% | 4%
CCNc1cc(C)nc(Nc2ccc(NC(=O)c3ccccc3F)cc2)n1 | ? | 28µM*
CN(C)CCCNC(=O)c1cc(-c2ccccc2)nc2ccccc12 | -11% | -14%
O=C1c2ccccc2S(=O)(=O)N1Cc1nc(-c2ccc(Cl)cc2Cl)cs1 | 104% | -10%
CC1CCCCC1NC(=S)NN (stereo not given) | 0% | 25%
Cc1ccc(-n2c(/C=C\c3ccc(F)c(F)c3)nc3ccccc3c2=O)c(C)c1 | 7.9µM* | 3.5µM*
CC(C)CCNc1nc2c(c(=O)n(C)c(=O)n2C)n1Cc1ccc(Cl)cc1 | -1% | -9%
NC(=O)C1CCCCC1=O (stereo not given) | 1% | 0%
Cc1cccc(CN2CCCN(c3cccc(C(=O)N4CCN(c5ccccc5)CC4)c3)C2=O)c1 | ? | 10µM*
Cc1ccc(CN2C3=NCCCN3c3ccccc32)cc1 | 7% | -8%
COc1ccc(Nc2cc(C)nc(Nc3ccc(NC(=O)C4CCCCC4)cc3)n2)cc1 | ? | 28µM*
Cc1ccc2c(c1)c(/C=C/c1cc[n+](C)cc1)c(C)n2C | ? | 8.9µM*
CCCCOc1ccc(C(=O)NCCS(=O)(=O)N2CCN(c3ccc(F)cc3)CC2)cc1 | -16% | -12%
Cc1ccc2c(C)nc(Nc3nc(C)cc(-c4ccccc4)n3)nc2c1 | 7% | 3%
NC(=O)c1ccsc1NC(=O)COC(=O)c1c(F)cccc1F | 16% | -4%
SMILES | FMDV FLuc | FMDV Renilla
CCS(=O)(=O)N1CCc2cc(C(=O)Nc3ccc(C)c(Cl)c3)ccc21 | 96% | 22%
COC1CC(OC2CCC3(/C=N/O)[C@H]4CCC5(C)C(C6=CC(=O)OC6)CCC5(O)[C@@H]4CCC3(O)C2)OC(C)C1O (stereo not given in full) | ? | 0.35µM*
Cc1ccc(C)c(N2CCN(C(=O)C3CCN(c4nnc(-n5c(C)ccc5C)s4)CC3)CC2)c1 | ? | 11µM*
Cn1c(=O)c2c(nc(NCCO)n2Cc2ccc(Cl)cc2)n(C)c1=O | 13µM* | ?
Cc1cc(C(C#N)c2ccc(Cl)cc2)c(Cl)cc1NC(=O)c1cc(I)cc(I)c1O (stereo not given) | -31%[11.5 µM] | 11µM*
CCc1ccc(Nc2c3c(nc4ccccc24)CCC3)cc1 | 25µM* | ?
COc1ccccc1-c1cc2nc(C)c(CCC(=O)Nc3cc(C)ccc3C)c(C)n2n1 | 35µM* | -13%
O=C(Nc1ccc2c(c1)OCCCO2)c1ccc(SCc2cscn2)cc1 | -10% | ?
Clc1ccc(-n2ncc3c(NC4CCCCCCCCCCC4)ncnc32)cc1 | 5% | -5%
COC1C(O)CC(OC2C(O)CC(OC3C(O)CC(OC4CCC5(C)C(CCC6[C@@H]5CC(O)C5(C)C(C7=CC(=O)OC7)CCC65O)C4)OC3C)OC2C)OC1C (stereo not given in full) | ? | 0.5µM*
CCOc1ccc(C(=O)Nc2nc(C)cs2)cc1OC | 1% | 4%
Cc1cc(N2CCOCC2)nc(Nc2ccc(NC(=O)c3ccccc3)cc2)n1 | -21% | -18%
O=C(CN1CCN(CC(=O)NC2CCCCC2)CC1)Nc1ccc(Cl)c(C(F)(F)F)c1 | -20% | -22%
CC(C)(C)c1ccc2c(c1)OCCOCCOCCOCCO2 | -11% | -24%
Cc1cccc(N2CCN(C(=O)CCCCn3c(=O)[nH]c4ccsc4c3=O)CC2)c1C | 14µM* | -28%
CCC(CC)C(=O)Nc1nn2c(CC(C)C)nnc2s1 | -4% | -7%
Nc1nccnc1C(=O)NCCNC(=O)c1ccco1 | 5% | -2%
Cc1ccc(C)c(N2CCN(C(=O)Cn3c(C)c4cnn(-c5ccccc5)c(=O)c4c3C)CC2)c1 | 25µM* | 22µM*
Cc1nc2cc(F)ccc2cc1C(=O)NCc1ccc(C(=O)N2CCCC2)cc1 | 6.3µM* | 2.5µM*
O=[N+]([O-])c1ccc(N/N=C/c2c[nH]c3ccccc23)c(S(=O)(=O)Nc2ccc(Cl)cc2)c1 | 25µM* | -93%
CCCCOC(=O)c1ccc(NC(=O)c2ccc3c(c2)CCCN3S(C)(=O)=O)cc1 | 28µM* | 22µM*
N#Cc1cccc(/C=C/C(=O)c2cccs2)c1 | 111% | 17%
Cc1cc(C)c(CO)c(C)c1C=O | 6% | -7%
O=C(/C=C/N1CCC(Cc2ccccc2)CC1)C(F)(F)F | -16% | ?
CCNc1nc2c(c(=O)[nH]c(=O)n2C)n1Cc1ccccc1Cl | 30% | 18%
SMILES | FMDV FLuc | FMDV Renilla
CCc1c(C)sc2c1CCN(C(=O)Nc1ccccc1C(=O)OC)C2c1ccc(F)cc1 (stereo not given) | -14% | 3%
CCCn1c(N)c(N(CCOC)C(=O)c2cccc(OC)c2)c(=O)[nH]c1=O | -6% | 0%
Cc1occc1C(=O)NC(C)c1cccc(Cl)c1 (stereo not given) | -6% | -14%
CC(C)CCC(C)NC(=O)c1ccc(CN2CCCC2=O)cc1 (stereo not given) | 97% | 4%
C=C(C)Cn1c(Br)nc2c1c(=O)n(C)c(=O)n2C | 9% | 4%
COc1cc(CNC(=O)c2ccc3nc(Cc4ccccc4)oc3c2)cc(OC)c1OC | 14µM* | ?
C/C(=N/O)c1ccc2c(c1)CCC(=O)N2 | 15% | -16%[1.06 µM]
Cc1ccc(-c2cc(Nc3ccccc3)nc(C)n2)cc1 | 216% | 8%
COC(=O)C1(NC(=O)c2cc(Cl)ccc2Cl)CCCCCC1 | -11% | -5%
CCOc1ccc2c(c1)cc(C(=O)Nc1ccc(F)cc1)n2C | 4% | 4%
CSc1nc2c(c(=O)n(C)c(=O)n2C)n1Cc1cccc2ccccc12 | 16µM* | 14µM*
CCc1nc(NCc2ccncc2)c(C#N)c2c1CCCC2 | 7.1µM* | ?
O=C(c1cccs1)c1cn(CCOc2ccccc2F)c2ccccc12 | 21% | 7%
COc1ccc(CNCCc2ccc(Cl)cc2)cc1 | 7% | -27%
